In PubChem BioAssay (EPA / NIEHS):
Records with an inconclusive call do not appear. Activity calls are given as the source filed them. The calls were made as follows: active = hit-call score of the fitted dose curve at least 0.9, where 1 is the maximum; inconclusive = response in the unintended direction; inactive = score below 0.9.

system: not listed separately; assay: ATG_M_19_TRANS: Attagene TRANS-FACTORIAL HepG2 Assay for M19 Transcription Factor (Internal Marker) (AID 2282974); details: HepG2 Attagene TRANS-FACTORIAL M19 internal marker reporter
In short: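 Transfected HepG2 (GAL4-UAS MRTUs), 24 h compound, TriZol RNA, DNase-treated RT, reporter PCR, FAM label, HpaI digest, CE fluorescence; gain vs DMSO.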

outcome, inactive:
OCCOc1cccc(OCCO)c1
O=C1OC2(c3cc(Br)c(O)c(Br)c3Oc3c2cc(Br)c(O)c3Br)c2c(Cl)c(Cl)c(Cl)c(Cl)c21
O=C1c2ccccc2C(=O)N1SC1CCCCC1
CC(C)c1ccc(C(C)C)cc1
NCCNCCN
Nc1ccc(F)c([N+](=O)[O-])c1
C=C(C)C(=O)Nc1ccc(Cl)c(Cl)c1
Clc1sc(Cl)c(Cl)c1Cl
COC(=O)OC
NNc1nc(-c2ccc(N)cc2)cs1
Cc1ccccc1C=O
CC(C)(C)c1n[nH]c(=S)n(N)c1=O
CCCC(=O)OCCC(C)CCC=C(C)C (stereo not drawn)
O=C(O)COCCN1CCN(C(c2ccccc2)c2ccc(Cl)cc2)CC1 (stereo not drawn)
CCC(O)CO (stereo not drawn)
CCc1c(C)cc(N)c(CC)c1N
Cc1ccc(Nc2ccc(O)c3c2C(=O)c2ccccc2C3=O)cc1
Cc1ccc(C=O)s1
C=CC(C)(CCC=C(C)C)OC=O (stereo not drawn)
CCCCCCCCCOC(C)=O
O=Nc1ccc(Nc2ccccc2)cc1
CC(C)c1cccc(O)c1
NC(=O)c1ccccc1Cl
CNC[C@H](O)c1cccc(O)c1
CCOC(=S)SSC(=S)OCC

system: not listed separately; assay: ATG_GAL4_TRANS: Attagene TRANS-FACTORIAL HepG2 Assay for GAL4 (Internal Marker) (AID 2282976); details: HepG2 Attagene TRANS GAL4 internal marker reporter
In short: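 Fluorescence from capillary electrophoresis of labelled RT-PCR products quantifies reporter mRNA induction after 24 h dosing of HepG2 cells carrying transfected GAL4-UAS reporter transcription units. Vehicle DMSO serves as baseline.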

outcome, inactive:
OCCOc1cccc(OCCO)c1
O=C1OC2(c3cc(Br)c(O)c(Br)c3Oc3c2cc(Br)c(O)c3Br)c2c(Cl)c(Cl)c(Cl)c(Cl)c21
O=C1c2ccccc2C(=O)N1SC1CCCCC1
NCCNCCN
Nc1ccc(F)c([N+](=O)[O-])c1
C=C(C)C(=O)Nc1ccc(Cl)c(Cl)c1
COc1ccc(OC)c(OC)c1
Clc1sc(Cl)c(Cl)c1Cl
COC(=O)OC
CCCC(=O)OCCC(C)CCC=C(C)C (stereo not drawn)
CC(C)(C)NC(N)=O
O=C(O)COCCN1CCN(C(c2ccccc2)c2ccc(Cl)cc2)CC1 (stereo not drawn)
CCC(O)CO (stereo not drawn)
CCc1c(C)cc(N)c(CC)c1N
O=C(O)c1cccc(C(F)(F)F)c1
Cc1ccc(C=O)s1
C=CC(C)(CCC=C(C)C)OC=O (stereo not drawn)
CCCCCCCCCOC(C)=O
COC(=O)c1ccc(C)cc1
CNC[C@H](O)c1cccc(O)c1

target: Estrogen-related receptor gamma (Homo sapiens) (UniProt P62508); assay: ATG_ERRg_TRANS: Attagene TRANS-FACTORIAL HepG2 Assay for human Estrogen-Related Receptor gamma (ERRg) (AID 2282977); details: HepG2 Attagene TRANS reporter, ERRg transactivation;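 also: hits increase reporter signal over DMSO so potencies reflect activators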
Sequence (P62508 whole entry, looked up, the tested form may be a part): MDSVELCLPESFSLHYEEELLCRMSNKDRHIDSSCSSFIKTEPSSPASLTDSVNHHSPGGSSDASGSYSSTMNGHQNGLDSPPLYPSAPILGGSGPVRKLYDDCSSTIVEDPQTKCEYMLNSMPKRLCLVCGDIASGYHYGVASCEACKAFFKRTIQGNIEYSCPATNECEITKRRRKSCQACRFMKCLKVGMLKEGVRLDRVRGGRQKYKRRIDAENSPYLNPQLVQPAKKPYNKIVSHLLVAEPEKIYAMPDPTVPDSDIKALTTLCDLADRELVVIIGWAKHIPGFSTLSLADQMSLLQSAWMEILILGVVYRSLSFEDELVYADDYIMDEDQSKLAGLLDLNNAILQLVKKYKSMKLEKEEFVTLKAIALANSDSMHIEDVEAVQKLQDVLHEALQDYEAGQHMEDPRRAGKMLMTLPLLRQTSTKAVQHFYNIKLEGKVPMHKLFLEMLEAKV
In short: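 HepG2 cells transiently transfected with multiplexed GAL4-UAS reporter units driven by chimeric NR-Gal4 proteins; 24 h exposure. Reporter mRNA quantified by RT-PCR, fluorescent labelling, HpaI digestion and capillary electrophoresis; gain of signal vs DMSO.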

outcome, inactive:
OCCOc1cccc(OCCO)c1
O=C1OC2(c3cc(Br)c(O)c(Br)c3Oc3c2cc(Br)c(O)c3Br)c2c(Cl)c(Cl)c(Cl)c(Cl)c21
Nc1ccc(F)c([N+](=O)[O-])c1
Nc1cccc(S(=O)(=O)c2cccc(N)c2)c1
COC(=O)OC
NNc1nc(-c2ccc(N)cc2)cs1
CCCC(=O)OCCC(C)CCC=C(C)C (stereo not drawn)
CCc1c(C)cc(N)c(CC)c1N
O=C(O)c1cccc(C(F)(F)F)c1
Cc1ccc(C=O)s1
C=CC(C)(CCC=C(C)C)OC=O (stereo not drawn)
O=Nc1ccc(Nc2ccccc2)cc1
CC(C)c1cccc(O)c1
NC(=O)c1ccccc1Cl

target: Glucocorticoid receptor (Homo sapiens) (UniProt P04150); assay: ATG_GR_TRANS: Attagene TRANS-FACTORIAL HepG2 Assay for human Glucocorticoid Receptor (GR) (AID 2282978); details: HepG2 Attagene TRANS GR reporter, mRNA transcription;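 also: activators score as hits since higher reporter transcript over DMSO is fitted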
Sequence (P04150 whole entry, looked up): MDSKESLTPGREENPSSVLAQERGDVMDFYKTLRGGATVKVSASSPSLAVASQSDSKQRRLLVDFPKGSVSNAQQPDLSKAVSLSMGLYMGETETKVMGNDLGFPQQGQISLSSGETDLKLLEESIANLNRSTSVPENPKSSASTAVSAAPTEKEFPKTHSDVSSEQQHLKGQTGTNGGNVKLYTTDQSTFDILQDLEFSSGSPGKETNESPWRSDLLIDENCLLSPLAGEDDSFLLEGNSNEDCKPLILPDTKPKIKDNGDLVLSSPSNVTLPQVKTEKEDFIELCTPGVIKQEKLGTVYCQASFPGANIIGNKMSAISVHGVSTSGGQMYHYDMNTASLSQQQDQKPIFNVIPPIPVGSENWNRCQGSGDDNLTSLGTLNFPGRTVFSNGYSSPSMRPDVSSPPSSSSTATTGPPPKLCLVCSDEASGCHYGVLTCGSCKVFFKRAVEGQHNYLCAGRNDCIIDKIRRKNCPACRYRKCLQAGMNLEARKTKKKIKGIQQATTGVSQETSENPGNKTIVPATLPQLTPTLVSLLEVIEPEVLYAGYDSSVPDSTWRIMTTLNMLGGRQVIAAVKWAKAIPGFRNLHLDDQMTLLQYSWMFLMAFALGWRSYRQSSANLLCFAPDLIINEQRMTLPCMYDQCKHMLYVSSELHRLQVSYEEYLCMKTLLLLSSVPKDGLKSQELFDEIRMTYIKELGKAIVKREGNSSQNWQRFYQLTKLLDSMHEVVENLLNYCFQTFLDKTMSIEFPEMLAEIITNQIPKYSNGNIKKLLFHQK
In short: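 After 24 h incubation with test chemical, transfected HepG2 cells were lysed for RNA; reporter cDNA was amplified, FAM-labelled, HpaI-digested and sized on a capillary analyser. Signal gain relative to DMSO was scored.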

outcome, inactive:
O=C1OC2(c3cc(Br)c(O)c(Br)c3Oc3c2cc(Br)c(O)c3Br)c2c(Cl)c(Cl)c(Cl)c(Cl)c21
CC(C)c1ccc(C(C)C)cc1
Nc1ccc(F)c([N+](=O)[O-])c1
Nc1cccc(S(=O)(=O)c2cccc(N)c2)c1
COC(=O)OC
Cc1ccccc1C=O
CCC(O)CO (stereo not drawn)
CN(C)CCCN
CC1=CCC2C(C1)C2(C)C (stereo not drawn)
Cc1ccc2sc3cccc(C)c3c2c1
CC(C)c1cccc(O)c1
NC(=O)c1ccccc1Cl
CCOC(=S)SSC(=S)OCC
COC(=O)Cc1cccc2ccccc12

target: Bile acid receptor (Homo sapiens) (UniProt Q96RI1); assay: ATG_FXR_TRANS: Attagene TRANS-FACTORIAL HepG2 Assay for Farnesoid X Receptor (FXR) (AID 2282979); details: HepG2 Attagene TRANS FXR-GAL4 reporter transcription;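 also: hits raise reporter mRNA above DMSO so AC50 marks FXR activation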
Sequence (Q96RI1 whole entry, looked up, the tested form may be a part): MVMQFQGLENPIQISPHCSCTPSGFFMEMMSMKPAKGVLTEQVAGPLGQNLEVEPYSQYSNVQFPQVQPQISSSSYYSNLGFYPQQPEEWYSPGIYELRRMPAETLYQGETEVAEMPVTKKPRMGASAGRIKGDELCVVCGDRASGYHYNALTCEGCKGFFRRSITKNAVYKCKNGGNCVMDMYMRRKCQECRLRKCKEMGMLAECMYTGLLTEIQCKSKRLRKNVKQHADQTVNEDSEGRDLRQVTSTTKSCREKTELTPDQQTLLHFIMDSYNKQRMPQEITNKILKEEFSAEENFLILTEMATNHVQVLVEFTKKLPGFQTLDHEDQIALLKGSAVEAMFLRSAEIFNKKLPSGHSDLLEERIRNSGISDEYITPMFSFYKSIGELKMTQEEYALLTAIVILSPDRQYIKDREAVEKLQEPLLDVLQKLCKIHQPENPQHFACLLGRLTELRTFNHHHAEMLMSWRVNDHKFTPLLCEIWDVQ
In short: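 Chimeric FXR-GAL4 activity in transiently transfected human HepG2 liver cells is scored as induction of reporter mRNA after 24 h of dosing. Detection uses RT-PCR with fluorescent labelling and capillary electrophoresis, with DMSO serving as baseline.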

outcome, inactive:
O=C1c2ccccc2C(=O)N1SC1CCCCC1
CC(C)c1ccc(C(C)C)cc1
COc1ccc(OC)c(OC)c1
O=P(c1ccccc1)(c1ccccc1)c1ccccc1
O=C(O)COCCN1CCN(C(c2ccccc2)c2ccc(Cl)cc2)CC1 (stereo not drawn)
CCC(O)CO (stereo not drawn)
CCc1c(C)cc(N)c(CC)c1N
CN(C)CCCN
Cc1ccc(Nc2ccc(O)c3c2C(=O)c2ccccc2C3=O)cc1
CC(=O)OCCC(C)CC(C)(C)C (stereo not drawn)
CCCCCCCCCOC(C)=O
CC1=CCC2C(C1)C2(C)C (stereo not drawn)
Cc1ccc2sc3cccc(C)c3c2c1
O=Nc1ccc(Nc2ccccc2)cc1
NC(=O)c1ccccc1Cl
COC(=O)c1ccc(C)cc1

target: Oxysterols receptor LXR-alpha (Homo sapiens) (UniProt Q13133); assay: ATG_LXRa_TRANS: Attagene TRANS-FACTORIAL HepG2 Assay for human Liver X Receptor alpha (LXRa) (AID 2282980); details: HepG2 Attagene TRANS reporter, LXRa transactivation
Sequence (Q13133 whole entry, looked up): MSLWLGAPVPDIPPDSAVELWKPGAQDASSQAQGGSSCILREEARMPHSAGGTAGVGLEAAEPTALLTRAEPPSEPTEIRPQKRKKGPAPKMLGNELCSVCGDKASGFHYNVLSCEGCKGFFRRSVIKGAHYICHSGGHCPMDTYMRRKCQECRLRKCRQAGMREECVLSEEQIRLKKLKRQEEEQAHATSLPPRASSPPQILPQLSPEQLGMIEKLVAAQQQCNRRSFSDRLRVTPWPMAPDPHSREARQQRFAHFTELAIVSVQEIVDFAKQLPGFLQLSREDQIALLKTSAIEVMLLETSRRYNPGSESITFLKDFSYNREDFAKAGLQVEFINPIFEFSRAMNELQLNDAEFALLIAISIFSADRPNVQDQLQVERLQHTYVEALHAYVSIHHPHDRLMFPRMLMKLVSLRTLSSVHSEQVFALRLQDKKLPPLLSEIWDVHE
In short: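 Transient HepG2 transfectants, 24 h dosing, RT-PCR/CE mRNA reporter quantitation; gain-of-signal vs DMSO.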

outcome, inactive:
O=C1OC2(c3cc(Br)c(O)c(Br)c3Oc3c2cc(Br)c(O)c3Br)c2c(Cl)c(Cl)c(Cl)c(Cl)c21
O=C1c2ccccc2C(=O)N1SC1CCCCC1
C=C(C)C(=O)Nc1ccc(Cl)c(Cl)c1
COC(=O)OC
Cc1ccccc1C=O
CC(C)(C)c1n[nH]c(=S)n(N)c1=O
CC(C)(C)NC(N)=O
CCC(O)CO (stereo not drawn)
O=C(O)c1cccc(C(F)(F)F)c1
Cc1ccc(Nc2ccc(O)c3c2C(=O)c2ccccc2C3=O)cc1
Cc1ccc(C=O)s1
CC1=CCC2C(C1)C2(C)C (stereo not drawn)
CCCCCC(=O)OCCc1ccccc1
O=Nc1ccc(Nc2ccccc2)cc1
CC(C)c1cccc(O)c1
NC(=O)c1ccccc1Cl
COC(=O)c1ccc(C)cc1
CCOC(=S)SSC(=S)OCC
COC(=O)Cc1cccc2ccccc12
